# In the library only some 1.6% were active in any assay of this set; here they are far more common.
# PABP polyA inh = PABP poly(A) RNA binding inhibitors, primary screen, biochemical, fluorescence polarization, uHTS; AID 2014, 2009; hit rate 1% among 290,000; calls only at 35 µM;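 also: calls also rest on retests at 20 µM and on dose response follow-up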
# Target sequence (P11940 whole entry, looked up): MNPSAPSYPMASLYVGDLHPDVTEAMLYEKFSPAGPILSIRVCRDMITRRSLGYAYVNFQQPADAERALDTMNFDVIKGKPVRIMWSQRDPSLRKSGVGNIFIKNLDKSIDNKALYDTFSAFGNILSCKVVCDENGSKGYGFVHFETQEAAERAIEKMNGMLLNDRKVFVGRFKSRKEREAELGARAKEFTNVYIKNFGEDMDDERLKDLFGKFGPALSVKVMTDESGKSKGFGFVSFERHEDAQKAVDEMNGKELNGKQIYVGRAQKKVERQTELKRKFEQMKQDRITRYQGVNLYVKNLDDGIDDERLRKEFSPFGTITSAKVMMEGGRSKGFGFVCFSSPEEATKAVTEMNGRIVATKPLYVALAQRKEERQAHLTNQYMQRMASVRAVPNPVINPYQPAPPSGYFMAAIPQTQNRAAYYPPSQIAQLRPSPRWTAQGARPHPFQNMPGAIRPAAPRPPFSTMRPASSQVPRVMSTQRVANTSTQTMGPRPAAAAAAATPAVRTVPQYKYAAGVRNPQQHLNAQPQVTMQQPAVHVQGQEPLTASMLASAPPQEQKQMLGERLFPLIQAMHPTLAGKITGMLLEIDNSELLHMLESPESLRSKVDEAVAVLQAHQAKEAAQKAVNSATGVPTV
# eIF4E-4G inh = eIF4E–eIF4G protein interaction inhibitors, primary screen, biochemical, uHTS, TR-FRET, eIF4GI fragment; TR-FRET eIF4E-eIF4GI(517-606) binding, 2 h; inhibition, % at 21.7 µM; hit rate 0.37% among 220,000; AID 782, 2007;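 active = inhibition above about 30%, limit read from the data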
# MLLE-PAM2 inh = inhibitors of PABP1 MLLE–PAM2 peptide binding, primary screen, biochemical, fluorescence polarization, FITC-PAM2, GST-MLLE | Polyadenylate-binding protein 1 (Homo sapiens), P11940 | hit rate 0.36% among 360,000 | inhibition, % at 20 µM; in the data active = inhibition above about 35%, passing the limit was not always enough
# PERK inh = block of dimerizer-induced PERK translation repression, primary screen, PERK inhibitor project, CHO PERK-DD cells, SEAP luminescence, HTS | Eukaryotic translation initiation factor 2-alpha kinase 3 (Homo sapiens), Q9NZJ5 | CHO PERK-DD fusion, SEAP luminescence translation reporter | inhibition, % at 5.6 µM | hit rate 0.17% among 220,000;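 active = inhibition above the mean inhibition of all tested compounds plus 3 SD, set separately per screening campaign, cut at about 2.9% in these data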;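 also: PERK kinase domain activated by AP20187 dimerizer at 100 nM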
# eIF4H inh = human eIF4H binding inhibitors, primary screen, translation initiation inhibitor project, biochemical, uHTS, fluorescence polarization | Eukaryotic translation initiation factor 4H (Homo sapiens), Q15056 | eIF4H fluorescence polarization binding assay | inhibition, % at 35 µM | hit rate 0.94% among 290,000 | AID 2012, 2009;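 also: calls also rest on retests at 20 µM and on dose response follow-up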
# Numbers stand for hits; n = inactive; u = inconclusive; x = no result given; + = active, no number; [ ] = dose if it differs, or a comment. Unless noted, no rule for the calls is given here.
SMILES,PABP polyA inh,eIF4E-4G inh,MLLE-PAM2 inh,PERK inh,eIF4H inh
CCCNc1c(F)c(F)c2c(C)c3ccccc3nc2c1F,+,n,n,n,100.8
CC1CCN(c2ccc(NC(=S)NC(=O)c3ccc(-c4cccc([N+](=O)[O-])c4)o3)cc2)CC1,n,n,40,n,n
Cc1cccc(N2CCN(C(=O)NC(C)c3ccc(F)c(F)c3)CC2)c1C (centres undefined),n,x,n,x,n
C=CCn1c(C)cc(C(=O)CSc2nc3ccccc3[nH]2)c1C,n,n,n,n,n
CCCCCCCCCCCCCCCC(=O)OC[C@H](COP(=O)([O-])OCC[N+](C)(C)C)OC(=O)CCCCCCCCCCCCCCC,n,n,x,3.0,n
CN(C)CCCNCCCCNC(=O)/C=N/O,+,n,n,n,n
CC1=CC(=O)C(Sc2ccc(C)cc2)=CC1=O,x,x,35.3,x,x
CNC(=O)c1ccsc1NC(=O)c1sc2ccccc2c1Cl,+,n,n,n,54
COc1ccccc1C(=O)NN1C(=O)/C(=C/c2cccn2C)SC1=S,+,n,x,n,n
CC(=O)OCCCCCCCCCCC[N+]1(C)CCCCC1,+,n,n,n,n
NNC(=O)c1oc2nc(-c3cccs3)cc(-c3ccco3)c2c1N,+,x,n,x,u
O=C1CCNc2c(Cl)cc(Cl)cc21,n,n,n,n,51.3
CC(=O)N1CCc2cc(C(=O)CN3CCN(c4ccccn4)CC3)ccc21,n,n,n,n,n
O=C(COc1ccccc1/C=C1\SC(=S)NC1=O)Nc1ccc(F)cc1,x,x,n,x,x
Cc1ccnc2nc(C(=O)OCC(=O)N(C)C3CCCCC3)nn12,x,x,n,x,x
Cc1cc2cc(CN(CCN3CCOCC3)C(=O)Nc3ccccc3F)c(=O)[nH]c2cc1C,n,n,n,n,n
CCc1c(O)nc(SCC(=O)Nc2ccccc2)n(-c2ccccc2C)c1=O,x,x,n,x,x
N#Cc1ccc(-c2csc(NC3=NCCCCC3)n2)cc1,n,53[fluorescence artefact?],n,n,n
O=C(N1CCc2[nH]c3ccccc3c2C1)C(F)(F)F,n,x,n,x,n
O=[N+]([O-])c1ccc(/C=C/C2=NN(c3ccccc3)C(c3ccco3)C2)o1 (centres undefined),n,n,n,n,n
COc1ccc(-c2coc3c(C)c4oc(=O)c(CCC(=O)O)c(C)c4cc23)cc1,n,x,n,x,n
Cc1cc(C)c2c(N)c(C(=O)NCC3CCCCC3)sc2n1,n,n,39.7,n,n
Cc1nn2c(N)c(C#N)cnc2c1-c1ccc(Cl)cc1,n,n,n,n,n
CC(C)c1cccc(-c2csc(C(O)c3cccc(Cl)c3)n2)c1 (centres undefined),x,x,n,x,x
O=C(c1ccnc(Cl)c1)N1CCCC(N2CCN(c3ccccc3F)CC2)C1 (centres undefined),n,x,n,x,n
SMILES,PABP polyA inh,eIF4E-4G inh,MLLE-PAM2 inh,PERK inh,eIF4H inh
CN(CCCC(=O)NCCc1ccccc1)S(=O)(=O)c1ccc([N+](=O)[O-])cc1,n,x,n,x,n
O=[N+]([O-])c1ccc2[nH]c(O)c(N=NC3CS(=O)(=O)CC3O)c2c1 (centres undefined),n,n,n,n,n
COc1cc(/C=N/NC(=O)C(=O)NCc2ccco2)cc(Cl)c1O,+,n,n,n,u
COC(=O)c1sc2nc(-c3ccco3)ccc2c1N,n,n,n,n,55.1
CCCC1C(c2ccc(OC)cc2)C(C#N)(C#N)C2(C#N)CC1(N)NC2=O (centres undefined),+,n,n,n,n
COc1ccc(NS(=O)(=O)c2cccc(NC(=O)CCC(=O)c3ccc(Cl)cc3)c2)cc1,n,n,n,n,+
Cc1cccc(Nc2n[nH]c(=S)s2)c1C,n,58.1,n,n,n
CN1CCN(c2nc3c(c(=O)[nH]c(=O)n3C)n2CCCSc2nnnn2-c2ccccc2)CC1,n,n,n,n,n
CCOc1ccc(S(=O)(=O)N/N=C(\C)C2CCCCC2)cc1,+,n,n,n,71.1
CC(C)C(=O)Nc1ncc(C(F)(F)F)cc1Cl,n,n,n,n,n
CC1CC1C(=O)OCC(=O)Nc1ccc2[nH]c(=O)[nH]c2c1 (centres undefined),+,n,n,n,u
CC(C)C(NC(=O)c1ccccc1F)C(=O)NCc1ccc(F)cc1 (centres undefined),n,x,n,x,n
O=C(O)c1cc(Cl)n[nH]c1=O,x,x,n,x,x
O=c1c(O)cccc2cc(O)c(O)c(O)c12,+,61,38,n,102
CC(C)N(C(=O)/C=C/c1cccc([N+](=O)[O-])c1)C(C)C,n,n,n,3.6,n
Cc1c(-n2cccc2C=O)cccc1[N+](=O)[O-],n,86,n,n,n
O=C(C1CCCN(CCCc2ccccc2)C1)N1CCCCC1 (centres undefined),n,n,n,n,n
COCCCN(C(=O)c1cc2c(s1)CCC2)c1c(N)n(Cc2ccccc2)c(=O)[nH]c1=O,n,n,n,n,n
CCOC(=O)C1CCCN(CC(O)COCc2ccccc2OC)C1 (centres undefined),n,x,n,x,n
N#C/C(=C\c1ccc(-c2ccccc2C(=O)O)o1)c1nc2ccccc2[nH]1,+,x,n,x,n
Cc1cccc2cc(CN(CCN3CCOCC3)C(=O)Nc3ccccc3F)c(=O)[nH]c12,+,n,n,n,81.4
COc1ccc(NS(=O)(=O)c2cccc(NC(=O)CCC(=O)c3cccs3)c2)cc1,n,n,n,n,n
CC(C)(C)c1ccc(C(=O)CC(Sc2ccc(Cl)cc2)C(=O)O)cc1 (centres undefined),n,n,46.2,n,n
Cc1ccc(NC(=O)CN2C(=O)N/C(=C/c3cc(C)n(-c4cccc(C(=O)O)c4)c3C)C2=O)cc1,+,34.9,n,n,86.2
O=C(CSc1nnc(Cc2cccs2)n1C1CC1)NC1CCS(=O)(=O)C1 (centres undefined),x,x,n,x,x
SMILES,PABP polyA inh,eIF4E-4G inh,MLLE-PAM2 inh,PERK inh,eIF4H inh
COc1cccc(/C=C/C(=O)c2c(O)cc(C)oc2=O)c1O,n,n,n,n,n
O=C(N/N=C/c1ccc([N+](=O)[O-])o1)C(=O)Nc1ccc(C(=O)O)cc1,+,n,n,n,83.2
C=CCn1c(SCC(=O)NC2CCCC2)nc2scc(-c3ccco3)c2c1=O,+,n,n,n,70.8
CC(C)c1ccccc1NC(=O)C1CC(=O)N(C2CCCC2)C1 (centres undefined),n,x,n,x,n
CN1C/C(=C\c2ccc(N3CCOCC3)cc2)C(=O)/C(=C/c2ccc(N3CCOCC3)cc2)C1,+,n,n,n,77.6
N#Cc1c(SCC(=O)Nc2ccc(C(F)(F)F)cc2)sc2c(O)cc(=O)[nH]c12,n,x,n,x,n
CC(Sc1nncn1C)C(=O)Nc1ccc2ccccc2c1 (centres undefined),x,x,n,x,x
O=C(NC(=S)Nc1ncccn1)c1ccccc1Cl,n,n,41,n,n
CC(C)c1nnc(SCC(=O)NCCC2=CCCCC2)n1N,n,n,42,n,n
S=C1NC[C@H](CC2CCCCC2)N1CCCCC1CCCCC1,n,30.7,n,x,n
O=c1[nH]c(Nc2ccccc2Cl)cc2ccccc12,x,x,n,x,x
Cc1nc2sc(C(=O)Nc3ccccc3Cc3ccccc3)c(C)c2c(=O)[nH]1,n,n,n,n,n
CC(=O)OCC(=O)C1(O)CCC2C3CCC4CC(O)CCC4(C)C3C(=O)CC21C (centres undefined),x,x,n,x,x
COCCn1c(C)cc(C(=O)COc2ccc(C)nc2[N+](=O)[O-])c1C,n,n,n,n,115.4
Cn1c2ccccc2c2ccc3c(c21)C(=O)C=CC3=O,x,x,n,x,x
Cc1ccc(S(=O)(=O)N[C@H](C(=O)Oc2ccc3c(C(F)(F)F)cc(=O)oc3c2)c2ccccc2)cc1,n,n,36,n,n

# Bioassay records: PubChem, several laboratories
